A selection: hits, their analogues and other compounds. The true share with any hit is near 8.1%.
Epigenetic reg: regulators of epigenetic silencing causing reporter derepression in mouse cells; Potency, µM (highest dose often 53.9 µM), without a hit: top-dose GFP activation, most hits filed as activators; 0.2% of 280,000 active; murine LDR cells, GFP reporter derepression, 30 h; also: % of control where 0% means no effect; nearly all actives have a fitted effect of over 60% in size
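Murine LDR cells carrying a silenced, genomically integrated CMV-driven GFP reporter were exposed to compound for 30 hours at 37 C. After PBS washes, GFP-positive cells (20–120 um objects) were counted by laser-scanning microplate cytometry.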
RORg inh: ROR gamma (mouse) transcription inhibition. Drosophila S2 Gal4-RORgamma UAS-luciferase reporter, 20 h. Potency, µM (doses to about 53.6 µM), for the others: top-dose activity change, negative = inhibition, usual class: inhibitors. 5.4% of 310,000 active. AID 2551; also: % is scaled to controls: 0 for no effect and ±100 for the full control effect; nearly all actives have a fitted effect of over 60% in size
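Stable Schneider cell line, Gal4 DNA-binding domain fused to ROR gamma, UAS-luciferase. Cmpd 1 hr RT → CuSO4 700 uM final → 20 hr RT → luciferase reagent 10 min → luminescence.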
PINK1 expr mod: changes PINK1 expression; PINK1 immunofluorescence, high-content cytometry, 24 h; Potency, µM (series often up to 76.6 µM), for inactives: top-dose activation (PINK1 increase), most hits filed as activators; 0.2% of 410,000 active; active = well fitted activation curve with a large enough effect; inconclusive = small, poorly fitted or top-dose-only effect; cell line not stated here; also: % of control where 0% means no effect; nearly all actives have a fitted effect of over 65% in size
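Fluorescence from anti-PINK1 antibody, together with nuclear and cell stains, was scanned on a laser-scanning cytometer. Before staining, stable-line cells were incubated 24 hours with compounds at 5 concentrations; primary antibody 12 h at 10 degrees C.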
Gal4-VP16 FLuc: Gal4-VP16 reporter inhibition counter-screen; Potency, µM (series often up to 53.6 µM), inactives show at the top dose activity, negative = inhibition, most hits filed as inhibitors; AID 2546; 3.5% of 310,000 active; Drosophila S2 Gal4-VP16 UAS-luciferase, luminescence, 20 h;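 also: Gal4-VP16 expression switched on by copper sulfate through the metallothionein promoter; % is scaled to controls: 0 for no effect and ±100 for the full control effect; nearly all actives have a fitted effect of over 50% in size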
ClpP mod: qHTS Assay for Activators of ClpP | purified B. subtilis ClpP, FRET peptide cleavage, 20 min | ATP-dependent Clp protease proteolytic subunit (Bacillus subtilis (strain 168)), P80244 | Potency, µM (top dose mostly 57.5 µM), without a hit: at the top dose activity change, negative = active | 1.9% of 340,000 active; active = well fitted falling curve with a large enough effect; inconclusive = small, poorly fitted or top-dose-only effect; inactive = no such curve, though single readings can be large or run the other way; also: the source files actives as falling curves though it sought activators and does not explain the sign; nearly all actives have a fitted effect of over 65% in size
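FRET quenching reversal measured ClpP activation: 10 microg/mL B. subtilis ClpP at pH 8 with the FRET-FV decapeptide, read at 430 nm after 320 nm excitation. The 20-min minus 0-min signal was scaled between DMSO/no-enzyme wells and ADEP (5.8 microM final).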
Sfp inh: Sfp phosphopantetheinyl transferase inhibition. 3.5% of 310,000 active. Potency, µM, for the others: largest response in the series, negative = inhibition, hits mostly inhibitors. Biochemical Sfp PPTase activity, qHTS. AID 1490;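 also: the enzyme is Sfp with the accession as filed and its product quenches rhodamine fluorescence; 0% = enzyme reaction without inhibitor and -100% = no enzyme wells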
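Buffer: 50 mM Hepes-Na pH 7.6, 10 mM MgCl2, 0.01% Nonidet P-40, 0.01% BSA. Enzyme 15 nM, pre-exposed to compound 15 min; substrates then added and fluorescence change tracked over 30 min.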
* hit, by the source's call; ? = inconclusive; · = no result shown; [ ] = another dose, or the depositor's remark. Unless noted, calls follow the shape of the dose curve; as a rule, active = well fitted curve in the direction sought with a large enough effect; inconclusive = small, poorly fitted or top-dose-only effect, or another doubt; inactive = no such curve, though single readings can be large; an effect the other way counts as inactive or inconclusive. Potency is read from the fitted curve at half-maximal effect.

SMILES | Epigenetic reg | RORg inh | PINK1 expr mod | Gal4-VP16 FLuc | ClpP mod | Sfp inh
COCC(=O)N/N=C\c1ccccc1OC/C=C/c1ccccc1 | · | -4% | -1% | -17% | -4% | -4%
COc1cccc(NC(=O)c2cc(CN3C(=O)c4ccccc4C3=O)ccc2OC)c1 | 1% | ? | 6% | -5% | 10µM* | 7%
COC(=O)c1ccc(NC(=O)c2cc3sccc3n2C)cc1 | -1% | 38% | 2% | -12% | -18% | 45µM*
NC(=S)Nc1cccc2cn[nH]c12 | 0% | -2% | 0% | -17% | · | 56µM*
CCn1c(-c2ccccc2F)nc2cc(NC(C)=O)cc(C(=O)NC(c3ccccn3)C(F)(F)F)c21 (stereo not drawn) | · | · | 1% | · | · | ·
O=C(Nc1ccccc1C(=O)NCc1ccco1)NC1CCCCC1 | -1% | 38% | 2% | 20% | 20µM* | 1%
Cc1cc(C)cc(NC(=O)CN(C)S(=O)(=O)c2ccc3c(c2)CCC(=O)N3)c1 | -1% | · | 6% | · | 1% | ·
COc1cccc(/C=C2\SC(=S)N(CCC(=O)NNC(=O)c3ccccc3OC)C2=O)c1 | · | ? | 10% | -16% | · | 5%
CC1CC(C)(C)NC(=S)N1CC(=O)N1CCN(Cc2ccccc2)CC1 (stereo not drawn) | 6% | -19% | -1% | 5% | 1% | -9%
CC(Sc1nc(=O)cc(N)n1CCc1ccccc1)C(=O)Nc1ccc(Cl)cc1 (stereo not drawn) | -2% | · | -2% | · | 0% | ·
CCC(C)C(=O)Nc1nccs1 (stereo not drawn) | 0% | 5.6µM* | -2% | 18µM* | · | ?
CCc1ccc(NC(=O)C(C)n2nnc3sc(-c4ccccc4)cc3c2=O)cc1 (stereo not drawn) | 3% | · | 4% | · | -5% | ·
N#Cc1ccc2ccn(CC(=O)NCc3ccccc3)c2c1 | -1% | ? | · | -16% | 25µM* | -7%
CCCCCCCCn1c2c(c(=N)c3ccccc31)CCC2 | 0% | 0% | 13µM* | -7% | · | 13%
Cc1cccc(-n2nc3c(c2NC(=O)c2ccco2)CSC3)c1C | 0% | 3% | ? | 17% | -1% | 40µM*
CCc1ccc(NC(=O)CCCN2C(=S)NC(C)(C)CC2C)cc1 (stereo not drawn) | 0% | 4.5µM* | 1% | ? | -1% | 7%
Cc1ccc(S(=O)(=O)C2(C(=O)Nc3nccs3)CC2)cc1 | 0% | ? | 0% | ? | 0% | -13%
Cc1ccc(Cn2c(=O)n(CCc3ccccc3)c(=O)c3c(C)c(C)sc32)cc1 | 1% | · | 2% | · | -2% | ·
CCn1c(-c2ccccc2F)nc2cc(C(=O)NCc3ccc(C)o3)cc(NC(C)=O)c21 | · | · | 0% | · | · | ·
Cc1ccc(C)c(NC(=O)Cc2coc3cc(C)cc(C)c23)c1 | -2% | · | -1% | · | -3% | ·
COC(=O)CN1C(=O)CSc2ccc(S(=O)(=O)Nc3cccc(C)c3C)cc21 | 1% | · | 3% | · | -1% | ·
Cc1cccc(NC(=O)Cn2c(/C=C/c3ccccc3)nc3ccccc32)c1 | 10% | ? | 8% | -7% | 32µM* | ?
O=C(NCCNc1ccc(Cl)cc1[N+](=O)[O-])c1ccccc1F | · | 32% | 6% | -7% | 2% | 0%
COc1cccc(/C=c2\s/c(=C\C(=O)C(C)(C)C)[nH]c2=O)c1 | -3% | 10µM* | 7% | ? | -9% | 4%
N#C/C(=C(/O)c1ccco1)c1nc2ccccc2s1 | -2% | ? | ? | -11% | -4% | -11%
SMILES | Epigenetic reg | RORg inh | PINK1 expr mod | Gal4-VP16 FLuc | ClpP mod | Sfp inh
O=C(COc1ccc(Br)cc1)Nc1cccc2cccnc12 | -1% | · | 0% | · | -4% | ·
COc1cc(OC)c(NC(=S)Nc2cccc(C(C)=O)c2)cc1Cl | -1% | ? | 0% | 0% | -3% | -12%
CC(C)c1cccc(OCCCCN(C)C)c1 | 2% | -1% | 0% | -3%[10 µM] | · | 79µM*
Cc1noc(C)c1COC(=O)c1ccc(-c2nc3ccccc3s2)s1 | -1% | ? | 6% | ? | 20µM* | -30%
CC1CCCC(C)N1/N=C/c1ccccc1F (stereo not drawn) | · | -21% | -1% | 3% | · | 50µM*
COc1ccc(-c2cccc3c2OC(CNC(=O)c2ccc4c(c2)OCO4)C3)nn1 (stereo not drawn) | · | · | 2% | · | · | ·
O=C(N/N=C/c1c[nH]c2ccccc12)c1cc(Cl)ccc1O | · | 5µM* | 1% | 6.3µM* | ? | 10%
Cc1ccc(-n2nnnc2C(Cl)c2nnnn2-c2ccc(C)cc2)cc1 | -1% | 11µM* | 10% | 8.9µM* | 0% | ?
O=c1cc(-c2ccccc2)n2c(SCc3c(F)cccc3Cl)nnc2[nH]1 | 1% | · | 6% | · | -27% | ·
CCN(CC)c1ccc(-c2c(C#N)c(N)nc(OC)c2C#N)cc1 | -2% | 17% | 23%[38.3 µM] | -1% | 32µM* | 14%
CC(=O)c1ccc(N2CCN(C(=O)CS(=O)(=O)c3cccc4nsnc34)CC2)cc1 | 1% | · | -4% | · | -5% | ·
CN(C)c1ccc(CNC(=O)c2ccc(NC(=O)N3CCCCc4ccccc43)cc2)cc1 | 1% | · | 0% | · | -2% | ·
Cc1cc(C)cc(NC(=O)C2CCN(S(=O)(=O)c3c(C)noc3/C=C/c3ccco3)CC2)c1 | 8% | · | 4% | · | -3% | ·
O=C(O)c1ccc(COc2ccc(CO)cc2Cl)cc1 | 0% | ? | 1%[38.3 µM] | ? | 1% | 13%
Cc1ccc(/C=C2/SC(=S)N(CCCC(=O)Nc3cc([N+](=O)[O-])ccc3O)C2=O)cc1 | · | 7.9µM* | 8% | ? | -1% | 0%
COC(=O)c1ccc2[nH]c(C)c(CN3CCCC3)c(=O)c2c1 | -5% | -9% | 1% | -13% | 28µM* | 14%
Cc1ccc2c(CN3CCN(Cc4ccccc4)CC3)cc(=O)oc2c1C | · | 2% | -1% | -5% | · | -1%
C#CCSc1nnc(-c2ccccc2)c(=O)[nH]1 | -1% | ? | 0% | 13% | -1% | -6%
O=C(N/N=C/c1ccccn1)c1cc(-c2ccccc2)nc2ccccc12 | 11% | 0.5µM* | 15% | 0.79µM* | -4% | -24%
Cc1ccc(N(Cc2cc3ccc(C)cc3[nH]c2=O)C(=O)c2ccco2)cc1 | 1% | 11% | 4% | 2% | -20% | 22µM*
CC(NS(=O)(=O)c1ccccc1[N+](=O)[O-])c1ccccn1 (stereo not drawn) | · | · | 0% | · | -2% | ·
CNC(=O)c1ccsc1NC(=O)c1ccc(S(=O)(=O)N2CCCc3ccccc32)cc1 | -2% | ? | 3% | -11% | -16% | 12%

Assay outcomes: PubChem BioAssay, National Center for Advancing Translational Sciences (NCATS)
